Laboratory results taken from PubChem BioAssay AID504339 (National Center for Advancing Translational Sciences (NCATS), 2011).
Where “and” joins values, the source holds several entries; their conditions need not be identical. Equal values may be shown once. Hit rate of the full screen: of about 390,000 compounds, about 17,000 (4.4%) were called active. About 8% were inconclusive and are not listed. Many of the other results were omitted from the sample, so actives are more common in it than they were. Unmarked numbers belong to inactive results. The call rests on the fitted dose curve; in most records, active means well fitted inhibition curve with a large enough effect; inconclusive means small, poorly fitted or top-dose-only effect; inactive means no such curve, though single readings can be large or run the other way.

molecular target: Lysine-specific demethylase 4A (Homo sapiens) (UniProt O75164); assay: qHTS Assay for Inhibitors of JMJD2A-Tudor Domain; conditions: AlphaScreen JMJD2A-Tudor / H3K4me3 peptide binding; series mostly up to 114 µM; activity change, negative = inhibition: at the top concentration; further: nearly all actives have a fitted effect of over 50% in size
Sequence (O75164 whole entry, looked up, the tested form may be a part): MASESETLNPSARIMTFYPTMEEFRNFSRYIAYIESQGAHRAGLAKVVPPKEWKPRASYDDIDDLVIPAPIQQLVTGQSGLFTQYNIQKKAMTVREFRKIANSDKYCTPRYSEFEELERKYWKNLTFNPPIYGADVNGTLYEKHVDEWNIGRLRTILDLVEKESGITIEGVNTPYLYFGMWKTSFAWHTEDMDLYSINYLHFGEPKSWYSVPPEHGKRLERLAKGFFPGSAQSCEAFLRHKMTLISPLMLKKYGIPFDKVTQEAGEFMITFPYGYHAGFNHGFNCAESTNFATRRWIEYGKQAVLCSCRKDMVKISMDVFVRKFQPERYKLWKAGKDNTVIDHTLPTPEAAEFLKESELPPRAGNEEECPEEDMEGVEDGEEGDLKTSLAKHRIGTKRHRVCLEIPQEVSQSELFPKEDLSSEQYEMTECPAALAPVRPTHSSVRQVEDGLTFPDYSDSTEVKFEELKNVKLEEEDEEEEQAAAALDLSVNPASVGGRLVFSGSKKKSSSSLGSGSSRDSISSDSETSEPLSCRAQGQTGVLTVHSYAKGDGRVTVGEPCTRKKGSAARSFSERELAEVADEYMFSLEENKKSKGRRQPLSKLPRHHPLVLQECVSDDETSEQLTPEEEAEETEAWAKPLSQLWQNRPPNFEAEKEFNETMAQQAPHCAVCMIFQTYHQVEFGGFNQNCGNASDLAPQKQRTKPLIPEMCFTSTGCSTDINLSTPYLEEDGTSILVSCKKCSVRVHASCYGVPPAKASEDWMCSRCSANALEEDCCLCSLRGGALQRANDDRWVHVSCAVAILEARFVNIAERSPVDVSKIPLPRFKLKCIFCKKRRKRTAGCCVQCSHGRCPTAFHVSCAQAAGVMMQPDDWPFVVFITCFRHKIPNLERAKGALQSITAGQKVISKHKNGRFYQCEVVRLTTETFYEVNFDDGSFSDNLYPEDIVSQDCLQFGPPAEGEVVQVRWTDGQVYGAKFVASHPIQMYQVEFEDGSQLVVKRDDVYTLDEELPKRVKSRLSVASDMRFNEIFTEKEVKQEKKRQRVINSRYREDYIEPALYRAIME
On the % scale 0 is the no-effect control and ±100 the full control effect; potency means the concentration at half of the fitted maximal effect.

Row | SMILES | activity change, negative = inhibition | Potency
1 | COc1ccc(C(C(=O)NC(C)(C)C)N(Cc2ccc(F)cc2)C(=O)CCC(=O)Nc2cc(C)on2)cc1 (stereo not drawn) | -19.1% | 
2 | Cc1ccc(S(=O)(=O)N(CC(=O)Nc2ccc(Cl)cc2Cl)c2ccccc2C)cc1 | -1.12% | 
3 | CCOc1ccc(CN2CCCN(C)CC2)cc1 |  | 3.55 µM (active)
4 | O=C(Nc1ccc(N2CCCC2=O)cc1)c1cncc(Br)c1 | 4.17% | 
5 | Nc1nnnn1/N=C/c1cccs1 | -10.4% | 
6 | CCc1cccc(NC(=O)CSc2nccn2C)c1 | -5.6% | 
7 | Cn1nc(-c2ccccc2)c2cc([N+](=O)[O-])ccc21 | -20.8% | 
8 | COC(=O)c1ccccc1NS(=O)(=O)c1ccc2[nH]c(=O)[nH]c2c1 | -11.8% | 
9 | O=C(NCc1ccc2c(c1)CCN2C(=O)c1ccccc1)c1ccccc1 | -5% | 
10 | Cc1cccc(-n2ncc(C(=O)N3CCC(C)CC3)c2C2CCN(C(=O)OC(C)(C)C)CC2)c1 | -5.18% | 
11 | CCc1ccc(OCCCn2c(CCCNC(=O)C3CCCCC3)nc3ccccc32)cc1 | -13.1% [at 57.1 µM] | 
12 | Cc1c(Cl)cccc1NC(=O)C1CCCN(C(=O)c2cnn(-c3ccccc3)c2-n2cccc2)C1 (stereo not drawn) | -23.2% | 
13 | S=C(c1ccc(-c2ccccc2)o1)N1CCCCC1 |  | 20 µM (active)
14 | CCOc1ccc(Nc2ncnc3scc(-c4ccc(OC)cc4)c23)cc1 | -0.662% | 
15 | CCOc1ccc(-c2nnn(CC(=O)N3CCN(c4ccc(OC)cc4)CC3)n2)cc1OCC | -19% | 
16 | O=C(CCC1CCCN(C(=O)c2ccc(F)c(F)c2)C1)N1CCN(c2ccccn2)CC1 (stereo not drawn) | -7.35% | 
17 | CCOC(=O)c1scc(-c2ccc(C)cc2)c1S(=O)(=O)Nc1cc(C)ccc1C | -15.3% | 
18 | COCCNC(=O)Nc1ccc2nc(-c3ccco3)c(-c3ccco3)nc2c1 |  | 20 µM (active)
19 | O=c1[nH]c2ccccc2n2c(-c3ccccc3)nnc12 |  | 7.94 µM (active) and 5.62 µM (active)
20 | COc1ccc(-c2cc(C(=O)NCc3cc(OC)c(OC)c(OC)c3)[nH]n2)cc1 | 9.66% | 
21 | Cc1cc(/C=C2\SC(=O)N(C)C2=O)c(C)n1-c1cccc(C(=O)O)c1 |  | 56.2 µM (active)
22 | CC(C)=CCCC1(C)C=Cc2c(ccc3c2[nH]c2cc(O)c(C)cc23)O1 (stereo not drawn) |  | 44.7 µM (active)
23 | Cc1cccc(C)c1NC(=O)CSc1nc2c([nH]1)c(=O)n(C)c(=O)n2C | -7.04% | 
24 | O=S1(=O)CCN(Cc2ccccc2Cl)CC1 | -8.11% | 
25 | N#Cc1nc(/C=C/c2ccc(F)cc2)oc1NC1CCCCC1 | -25.8% | 
26 | Cc1ccc(C)c(Cn2c(CCCNC(=O)C3CCCCC3)nc3ccccc32)c1 | -1.01% | 
27 | Cc1cccc(N2CCN(C(=O)c3oc(=O)c4ccccc4c3-c3ccccc3)CC2)c1C | -28% | 
28 | COc1ccc(NC(=O)c2ccc3nc(C(C)C)oc3c2)cc1OC | -1.92% | 
